In the supplement of paper PMC11634586:
Counter-ions that a name gives are not always drawn.

What follows are molecules tested on NCI-H1688 (assay: inhibition of cell viability relative to untreated control (fraction); higher = stronger growth inhibition, active = 0.5 or more). Conditions: 30 µM; 24 h.
Summary of the method: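 Compounds from a natural compound library (TargetMol) were tested at 30 µM on NCI-H1688 small cell lung cancer cells for 24 h at 37°C under 5% CO2. Cell Counting Kit-8 absorbance at 450 nm, read in triplicate, gave the viability. The values express inhibition of cell viability as a fraction relative to untreated cells.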

Row | Structure (SMILES) | inhibition of cell viability
1 | O=C(/C=C/c1ccc(O)cc1)c1ccc(O)cc1O [Isoliquiritigenin] | 0.485 (inactive)
2 | C=CCSC[C@H](N)C(=O)O [S-allyl-L-cysteine] | -0.0574 (inactive)
3 | CC(=O)O[C@@]12CO[C@@H]1C[C@H](O)[C@@]1(C)C(=O)[C@H](O)C3=C(C)[C@@H](OC(=O)[C@H](O)[C@@H](NC(=O)OC(C)(C)C)c4ccccc4)C[C@@](O)([C@@H](OC(=O)c4ccccc4)[C@H]21)C3(C)C [Docetaxel] | 0.493 (inactive)
4 | CC1C(=O)OC2C(O)C34C5CC(C(C)(C)C)C36C(OC(=O)C6O)OC4(C(=O)O5)C12O (stereo unspecified) [Ginkgolide B] | -0.0261 (inactive)
5 | O=C(O)c1cccnc1 [Nicotinic acid] | 0.0212 (inactive)
6 | O=C1C=C(O)C(=O)c2ccccc21 [Lawsone] | -0.319 (inactive)
7 | COc1cc2c(cc1OC)-c1cc3ccc(OC)c(OC)c3c[n+]1CC2 [Palmatine chloride] | 0.0401 (inactive)
8 | CO[C@H]1C[C@H](O[C@H]2[C@H](C)O[C@@H](O[C@@H]3/C(C)=C/C[C@@H]4C[C@@H](C[C@]5(C=C[C@H](C)[C@@H](C6CCCCC6)O5)O4)OC(=O)[C@@H]4C=C(C)[C@@H](O)[C@H]5OC/C(=C\C=C\[C@@H]3C)[C@]54O)C[C@@H]2OC)O[C@@H](C)[C@@H]1O [Doramectin] | 0.993 (active)
9 | N[C@@H]1CONC1=O [D-Cycloserine] | 0.0589 (inactive)
10 | CCCCCCCCCCCCCCCCCCOCC(O)CO (stereo unspecified) [Batyl alcohol] | -0.0252 (inactive)
11 | CC(C)=CCC[C@](C)(O[C@@H]1O[C@H](CO[C@@H]2O[C@@H](CO)[C@H](O)[C@H]2O)[C@@H](O)[C@H](O)[C@H]1O)[C@H]1CC[C@]2(C)[C@@H]1[C@H](O)C[C@@H]1[C@@]3(C)CC[C@H](O[C@@H]4O[C@H](CO)[C@@H](O)[C@H](O)[C@H]4O[C@@H]4O[C@H](CO)[C@@H](O)[C@H](O)[C@H]4O)C(C)(C)[C@@H]3CC[C@]12C [Ginsenoside Rc] | -0.0382 (inactive)
12 | C[C@H](CCC(=O)O)[C@H]1CC[C@H]2[C@@H]3[C@H](O)C[C@@H]4C[C@H](O)CC[C@]4(C)[C@H]3C[C@H](O)[C@]12C [Cholic Acid] | -0.419 (inactive)
13 | O=C(/C=C/c1ccc(O)c(O)c1)O[C@H](Cc1ccc(O)c(O)c1)C(=O)O [Rosmarinic acid] | 0.0726 (inactive)
14 | C[N+]1(C)CCCC1C(=O)O (stereo unspecified) | 0.205 (inactive)
15 | C[C@]12CC[C@@H]3c4ccc(O)cc4CC[C@H]3[C@@H]1C[C@@H](O)[C@@H]2O [Estriol] | 0.0233 (inactive)
16 | Cc1cccc(C)c1NC(=O)c1ccccc1C(=O)O [Ftaxilide] | -0.0604 (inactive)
17 | Cc1[nH]ccc2c1[nH]c1cc(=O)ccc12 [Harmol] | 0.664 (active)
18 | COC1=C(OC)C(=O)C(C/C=C(\C)CC/C=C(\C)CC/C=C(\C)CC/C=C(\C)CC/C=C(\C)CC/C=C(\C)CC/C=C(\C)CC/C=C(\C)CC/C=C(\C)CCC=C(C)C)=C(C)C1=O [Coenzyme Q10 (CoQ10)] | -0.0281 (inactive)
19 | N[C@H]1C(O)O[C@H](CO)[C@@H](O)[C@@H]1O (stereo partly specified) [Glucosamine hydrochloride] | 0.0567 (inactive)
20 | NC(N)=O | -0.0194 (inactive)
21 | CC(=O)OCC(=O)[C@@]1(O)CC[C@H]2[C@@H]3CCC4=CC(=O)C=C[C@]4(C)[C@@]3(Cl)[C@@H](Cl)C[C@@]21C [Dichlorisone Acetate] | -0.129 (inactive)
